Consider 4 molecules from PubChem BioAssay (NCATS).

Assay [1] in a line: AP1 Signaling Pathway (AID 357).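 Also: ME-180 reporter cells stimulated with EGF at its EC50 level; % is scaled to controls: 0 for no effect and ±100 for the full control effect.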 Conditions: ME-180 AP-1-bla reporter, EGF-induced, beta-lactamase ratio, 5 h. In a few lines: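 In this screen, ME-180 cells in Opti-MEM with 0.5% dialyzed FBS received EC50 EGF and compound titrations for 5 h. AP-1 reporter beta-lactamase was detected via CCF4 ratio, giving AC50 for positive and negative modulators.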
Assay [2] addresses Cytochrome P450 1A2 (Homo sapiens) (UniProt P05177). The experiment in a line: p450-cyp1a2 (AID 410; calls by dose curve; also: potency is read from the fitted curve at half-maximal effect;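 as to activity change, negative = inhibition: -100% = full effect of reference inhibitor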). The following applies: recombinant CYP1A2, luciferin-ME demethylation, luminescence; series mostly up to 57 µM. Summed up:
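Luminescent readout of luciferin formed from Luciferin-ME by human CYP1A2; data normalized against complete inhibition by 57 uM furafylline. Enzyme 20nM, substrate 100uM at Km, 100mM KPO4 buffer, 60 min reaction at room temperature.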

Assay [3] can be described thus: NFAT Signaling Pathway (AID 444).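 Also: carbachol stimulus at about its EC50 of 1 µM final; % is scaled to controls: 0 for no effect and ±100 for the full control effect.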 The following applies: Jurkat NFAT-bla M1, carbachol, beta-lactamase ratio, 5 h. In a few lines:
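Jurkat cells with NFAT-driven β-lactamase reporter and co-expressed M1 receptor, stimulated with carbachol (final 1 uM, ~EC50), compound titration, 5 h at 37 °C. CCF4 loaded 1 h at RT; 460/530 nm ratio gave %activity and AC50.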

The nature of assay [4]: Stat Signaling Pathway (AID 446).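 Also: ME-180 cervical cancer cells given 40 pM IL-6 alongside compound; SIE-controlled beta-lactamase reporter measured as 460/530 nm FRET emission ratio; % is scaled to controls: 0 for no effect and ±100 for the full control effect.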 Conditions: ME-180 SIE beta-lactamase reporter, IL-6 stimulated, 5 h. Summed up: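 Screening format detects activators and inhibitors alike: ME-180 SIE-bla cells stimulated at 40 pM IL-6 for 5 hrs with compound, then dual-emission beta-lactamase read at 405 nm excitation.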
The target in assay [5] is Glucocorticoid receptor (Homo sapiens) (UniProt P04150). Description: GR-GFP Redistribution (AID 450;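 active = compounds whose dose series gives a full or clear partial fitted curve of increased nuclear translocation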; also: potency is read from the fitted curve at half-maximal effect). The following applies: U2OS GR-GFP nuclear translocation, laser cytometry, 2 h.
Glucocorticoid receptor (Homo sapiens), sequence (P04150 whole entry, looked up, the tested form may be a part): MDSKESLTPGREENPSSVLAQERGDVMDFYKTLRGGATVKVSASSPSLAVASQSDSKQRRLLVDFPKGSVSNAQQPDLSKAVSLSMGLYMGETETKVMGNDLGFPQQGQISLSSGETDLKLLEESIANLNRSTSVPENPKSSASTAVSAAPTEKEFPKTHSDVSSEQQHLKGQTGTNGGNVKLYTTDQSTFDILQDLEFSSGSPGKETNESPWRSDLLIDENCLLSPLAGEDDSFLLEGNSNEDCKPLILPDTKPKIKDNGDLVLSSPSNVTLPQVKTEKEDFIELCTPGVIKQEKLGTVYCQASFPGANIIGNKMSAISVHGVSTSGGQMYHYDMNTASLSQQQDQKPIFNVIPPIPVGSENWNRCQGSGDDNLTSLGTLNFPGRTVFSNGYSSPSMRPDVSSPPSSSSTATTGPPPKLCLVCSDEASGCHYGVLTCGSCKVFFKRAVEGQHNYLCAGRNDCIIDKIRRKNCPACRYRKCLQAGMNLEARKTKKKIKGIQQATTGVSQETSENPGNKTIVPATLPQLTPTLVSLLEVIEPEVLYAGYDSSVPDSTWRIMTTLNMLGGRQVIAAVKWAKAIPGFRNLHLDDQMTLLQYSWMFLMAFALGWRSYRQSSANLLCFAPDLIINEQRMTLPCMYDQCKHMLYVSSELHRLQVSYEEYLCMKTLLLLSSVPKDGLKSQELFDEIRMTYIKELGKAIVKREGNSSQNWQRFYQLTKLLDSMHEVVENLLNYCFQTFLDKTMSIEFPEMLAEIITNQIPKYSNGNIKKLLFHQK
The target is the same in assay [6]. Description: GR-EFC Redistribution (AID 451; calls by dose curve; also: potency is read from the fitted curve at half-maximal effect). Conditions: CHO-K1 GR-EFC translocation, beta-gal luminescence, 2 h. Summed up: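 CHO-K1 cells expressing nuclear EA and GR-ED fragments of b-gal; compounds titrated up to 46 uM final, 2 h at 37 C. GR nuclear translocation read as complemented b-gal luminescence after 1 h RT detection.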
In assay [7] the target is Mitogen-activated protein kinase 10 (Mus musculus) (UniProt Q61831). The experiment in a line: JNK3 AlphaScreen Assay (AID 530).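 Also: kinase came from lysate of stimulated human HepG2 cells; signal reports phosphorylation of biotinylated GST-cJun 1-79 at Ser73 with 10 µM ATP; % is scaled to controls: 0 for no effect and ±100 for the full control effect.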 Conditions: JNK3 lysate, c-Jun phosphorylation; series mostly up to 57.1 µM. In a few lines: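 Pre-activated (IL-1β/TNFα) JNK3 in HepG2 lysates phosphorylates biotin-GST-cJun(1-79), 10 uM ATP; anti-phospho-cJun(Ser73) AlphaScreen read at room temperature, pH 7.6 Tris buffer. Compounds pre-incubated 15 min as titrations.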

Assay [8] has as its target 3',5'-cyclic-AMP phosphodiesterase 4B (Homo sapiens) (UniProt Q07343). Description: qHTS Assay for Inhibitors of PDE-IV (AID 607; active = well fitted activation curve with a large enough effect in the main read-out, with a control signal flat, not every such curve was filed as active; also: % of control where 0% means no effect). Conditions: HEK293 ACTOne CNG channel cells, membrane potential fluorescence; series mostly up to 22.9 µM. Summed up: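 The readout is membrane depolarisation from a cAMP-sensing CNG channel, detected with a potential dye at ex 535/em 590. Cells were HEK293-derived (endogenous PDE-IV) at 1000 cells/well, titrated up to 22.9 uM final.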
A general note: Quantitative high-throughput screening tests each substance at several concentrations.

Assay [9] has as its target Guanine nucleotide-binding protein G(i) subunit alpha-1 (Homo sapiens) (UniProt P63096). The experiment in a line: qHTS Assay for Inhibitors of RGS12 GoLoco Motif Activity (Green Fluorophore) (AID 879; active = well fitted curve in the direction sought with a large enough effect; an effect the other way counts as inactive or inconclusive;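 also: 0% = labeled peptide with Gαi1 and full inhibition = labeled peptide alone without protein; negative values mean loss of peptide binding seen as reduced polarization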). The following applies: Galphai1/FITC-RGS12 GoLoco peptide, fluorescence polarization; series mostly up to 57.1 µM. Summed up: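 Fluorescence polarization assay: 50 nM Gαi1 with 10 nM FITC-labeled RGS12 GoLoco peptide in 10 mM Tris pH 7.5, 150 mM NaCl, 0.1 mM GDP, 0.05% NP40, 10 min at room temperature with compound.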

The target in assay [10] is Pyruvate kinase (Leishmania mexicana) (UniProt Q27686). Description: qHTS Validation Assay for Inhibitors of Leishmania Mexicana Pyruvate Kinase (AID 945; active = well fitted curve in the direction sought with a large enough effect; an effect the other way counts as inactive or inconclusive;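 also: 0% = DMSO only neutral control wells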). Conditions: purified L. mexicana pyruvate kinase, enzyme activity, E451W mutant enzyme; series mostly up to 57.5 µM. Summed up: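 The enzyme is a highly purified E451W mutant of LmPYK used at 0.2 nM. It converts 0.5 mM PEP and 0.1 mM ADP over 1 h at room temperature; product ATP is quantified by luciferase luminescence relative to DMSO controls.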
Pyruvate kinase (Leishmania mexicana), sequence (Q27686 2-499 E452W): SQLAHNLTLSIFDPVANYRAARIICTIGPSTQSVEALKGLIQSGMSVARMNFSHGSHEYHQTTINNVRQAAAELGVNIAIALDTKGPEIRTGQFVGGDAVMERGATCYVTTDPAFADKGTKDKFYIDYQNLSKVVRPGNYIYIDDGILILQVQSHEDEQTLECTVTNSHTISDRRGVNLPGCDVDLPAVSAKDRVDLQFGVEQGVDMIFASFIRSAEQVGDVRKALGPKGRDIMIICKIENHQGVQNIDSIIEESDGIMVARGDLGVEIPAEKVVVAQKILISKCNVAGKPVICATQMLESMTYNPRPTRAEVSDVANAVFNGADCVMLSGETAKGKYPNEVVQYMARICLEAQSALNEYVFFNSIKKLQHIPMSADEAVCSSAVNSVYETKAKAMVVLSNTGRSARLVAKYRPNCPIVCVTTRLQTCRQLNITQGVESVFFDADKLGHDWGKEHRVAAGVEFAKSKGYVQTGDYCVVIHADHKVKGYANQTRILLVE

Assay [11] concerns the target Pyruvate kinase PKM (Homo sapiens) (UniProt P14618). Description: qHTS Assay for Activators of Human Muscle Pyruvate Kinase (AID 954; active = well fitted curve in the direction sought with a large enough effect, not every such curve was filed as active;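 also: 0% = uninhibited enzyme and -100% = no enzyme or full thiadiazolimine inhibition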). Conditions: purified human muscle pyruvate kinase, luciferase-coupled luminescence, 1 h; series mostly up to 57.5 µM. Summed up: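 Reaction: 0.1 nM purified PKM2 with 0.5 mM phosphoenolpyruvate and 0.1 mM ADP, room temperature, 1 h. Readout: luciferase-based ATP luminescence after stop reagent. Activators judged against a 0.3 nM enzyme column.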

Assay [12] deals with alpha-glucosidase (Oryza sativa, rice) (UniProt Q653V4). Description: Counterscreen for Glucocerebrosidase Inhibitors: qHTS Assay for Rice alpha-Glucosidase at pH 5.0 (AID 997; active = well fitted curve in the direction sought with a large enough effect; an effect the other way counts as inactive or inconclusive;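 also: 0% = full activity with enzyme and -100% = basal without enzyme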). Conditions: rice alpha-glucosidase enzyme activity; series mostly up to 76.9 µM. In a few lines:
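Rice alpha-glucosidase (4 nM final) with 400 uM 4-methylumbelliferyl-alpha-D-glucopyranoside in citrate buffer pH 5.0, 20 min at room temperature, stopped at pH 10; fluorescence 365/440 nm, compounds 0.7 nM–77 uM, AC50 from Hill fits.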
Background: A counterscreen serves to expose hits that act by an unwanted route or on another target.

A short description of assay [13]: qHTS Assay for Lipid Storage Modulators (AID 1519; calls by dose curve). Conditions: Drosophila S3 cells, BODIPY lipid droplet/cell ratio, laser cytometry, cells loaded with oleic acid; for activity change, negative = inhibition: at 25.7 µM (top of the series). Summed up: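 Cells seeded at 5,000 per well were treated with compounds over a concentration series and loaded with oleic acid (400 uM, as added). Lipid droplet fluorescence (488 nm excitation, 500-530 nm channel) was read by laser-scanning cytometry and normalized to 20 uM Triacsin C.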

The target in assay [14] is Ubiquitin carboxyl-terminal hydrolase 1 (Homo sapiens) (UniProt O94782). The experiment in a line: Inhibitors of USP1/UAF1: Pilot qHTS (AID 504865; active = well fitted curve in the direction sought with a large enough effect; an effect the other way counts as inactive or inconclusive;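 also: rhodamine fluorescence freed from ubiquitin-rhodamine substrate followed over time; top concentration of the series differs between compounds; % is scaled to controls: 0 for no effect and ±100 for the full control effect; nearly all actives have a fitted effect of over 35% in size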). The following applies: purified USP1/UAF1, Ub-rhodamine cleavage fluorescence; series mostly up to 54.9 µM. Summed up: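 Enzyme-free wells gave the negative control, while test wells held 1nM USP1/UAF1 preincubated with compound for 15 min at room temperature. Ub-Rho at 150nM final started the reaction, and fluorescence at 480/540 nm was recorded kinetically.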
Ubiquitin carboxyl-terminal hydrolase 1 (Homo sapiens), sequence (O94782 whole entry, looked up): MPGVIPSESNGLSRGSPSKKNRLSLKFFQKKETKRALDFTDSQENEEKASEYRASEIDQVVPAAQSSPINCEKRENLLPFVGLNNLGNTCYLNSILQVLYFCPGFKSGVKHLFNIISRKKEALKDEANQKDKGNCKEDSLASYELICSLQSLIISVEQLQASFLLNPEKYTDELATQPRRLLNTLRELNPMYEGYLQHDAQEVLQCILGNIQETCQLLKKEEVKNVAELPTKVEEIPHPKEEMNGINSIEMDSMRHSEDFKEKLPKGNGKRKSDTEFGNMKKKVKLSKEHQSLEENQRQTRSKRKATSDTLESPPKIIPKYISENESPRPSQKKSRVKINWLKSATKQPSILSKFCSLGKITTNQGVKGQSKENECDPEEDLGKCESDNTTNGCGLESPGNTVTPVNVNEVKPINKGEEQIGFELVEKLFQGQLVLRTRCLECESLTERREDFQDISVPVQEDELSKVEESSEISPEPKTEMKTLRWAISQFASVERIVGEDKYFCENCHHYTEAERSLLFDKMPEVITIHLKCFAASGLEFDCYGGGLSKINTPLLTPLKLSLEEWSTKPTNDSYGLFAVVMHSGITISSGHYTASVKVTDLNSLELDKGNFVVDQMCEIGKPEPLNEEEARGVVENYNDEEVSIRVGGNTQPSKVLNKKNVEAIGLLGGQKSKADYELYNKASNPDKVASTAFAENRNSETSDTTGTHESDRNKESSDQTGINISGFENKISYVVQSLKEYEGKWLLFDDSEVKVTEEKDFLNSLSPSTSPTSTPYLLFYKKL

Setting [15] is: measured here: cell count channel max response.
[16] abbreviates: measured here: lipid channel max response.

“And” between values parts separate entries of the source, which are not always exact repeats. Equal values may be shown once. Inconclusive results are not listed. Where a structure was tested more than once in an assay, its records may differ in their call. The source made the active and inactive calls. Unless noted, calls follow the shape of the dose curve; as a rule, active = well fitted curve in either direction with a large enough effect (not every such curve was filed as active); inconclusive = small, poorly fitted or top-dose-only effect, or another doubt; inactive = flat fitted curve, though single readings scatter.

Guanine nucleotide-binding protein G(i) subunit alpha-1 (Homo sapiens), sequence (P63096 whole entry, looked up): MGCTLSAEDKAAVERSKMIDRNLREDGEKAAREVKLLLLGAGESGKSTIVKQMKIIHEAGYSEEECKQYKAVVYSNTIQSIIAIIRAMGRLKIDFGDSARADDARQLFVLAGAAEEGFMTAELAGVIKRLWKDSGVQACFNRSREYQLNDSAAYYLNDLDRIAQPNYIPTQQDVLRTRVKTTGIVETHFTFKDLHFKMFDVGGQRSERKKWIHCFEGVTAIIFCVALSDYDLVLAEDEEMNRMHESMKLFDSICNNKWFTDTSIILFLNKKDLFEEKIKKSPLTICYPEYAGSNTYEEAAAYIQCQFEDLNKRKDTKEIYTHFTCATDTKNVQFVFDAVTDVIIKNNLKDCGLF
Pyruvate kinase PKM (Homo sapiens), sequence (P14618 whole entry, looked up): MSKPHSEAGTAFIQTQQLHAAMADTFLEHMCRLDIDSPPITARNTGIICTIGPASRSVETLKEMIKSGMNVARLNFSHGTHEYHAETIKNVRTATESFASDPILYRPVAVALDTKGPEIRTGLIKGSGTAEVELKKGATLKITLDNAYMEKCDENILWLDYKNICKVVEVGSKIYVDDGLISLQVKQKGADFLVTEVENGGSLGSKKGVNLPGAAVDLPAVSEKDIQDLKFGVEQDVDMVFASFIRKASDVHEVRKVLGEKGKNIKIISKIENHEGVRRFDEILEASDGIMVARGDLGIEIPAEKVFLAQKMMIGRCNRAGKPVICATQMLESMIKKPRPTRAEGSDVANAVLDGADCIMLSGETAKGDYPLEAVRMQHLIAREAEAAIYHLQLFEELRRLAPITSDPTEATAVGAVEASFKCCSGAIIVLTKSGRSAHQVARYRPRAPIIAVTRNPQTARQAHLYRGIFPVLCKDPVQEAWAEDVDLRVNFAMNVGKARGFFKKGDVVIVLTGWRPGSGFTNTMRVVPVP
3',5'-cyclic-AMP phosphodiesterase 4B (Homo sapiens), sequence (Q07343 whole entry, looked up): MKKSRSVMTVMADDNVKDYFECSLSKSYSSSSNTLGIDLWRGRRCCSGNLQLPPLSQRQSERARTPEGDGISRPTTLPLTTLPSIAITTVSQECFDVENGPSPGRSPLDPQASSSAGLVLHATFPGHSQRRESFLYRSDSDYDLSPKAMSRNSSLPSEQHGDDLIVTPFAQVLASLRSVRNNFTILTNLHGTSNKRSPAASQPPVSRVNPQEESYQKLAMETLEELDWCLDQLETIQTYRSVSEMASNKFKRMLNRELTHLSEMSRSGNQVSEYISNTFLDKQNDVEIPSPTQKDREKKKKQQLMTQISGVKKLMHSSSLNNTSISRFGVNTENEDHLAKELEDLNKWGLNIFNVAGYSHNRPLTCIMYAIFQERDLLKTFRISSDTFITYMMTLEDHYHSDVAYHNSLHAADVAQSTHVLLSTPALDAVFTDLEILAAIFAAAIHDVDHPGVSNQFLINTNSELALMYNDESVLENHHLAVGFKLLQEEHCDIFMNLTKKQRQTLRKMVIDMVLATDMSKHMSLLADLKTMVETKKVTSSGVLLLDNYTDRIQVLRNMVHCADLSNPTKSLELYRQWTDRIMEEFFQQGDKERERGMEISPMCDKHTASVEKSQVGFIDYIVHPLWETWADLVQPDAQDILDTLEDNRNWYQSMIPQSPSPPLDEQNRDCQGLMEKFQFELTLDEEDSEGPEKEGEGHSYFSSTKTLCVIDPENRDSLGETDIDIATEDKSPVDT
Cytochrome P450 1A2 (Homo sapiens), sequence (P05177 whole entry, looked up): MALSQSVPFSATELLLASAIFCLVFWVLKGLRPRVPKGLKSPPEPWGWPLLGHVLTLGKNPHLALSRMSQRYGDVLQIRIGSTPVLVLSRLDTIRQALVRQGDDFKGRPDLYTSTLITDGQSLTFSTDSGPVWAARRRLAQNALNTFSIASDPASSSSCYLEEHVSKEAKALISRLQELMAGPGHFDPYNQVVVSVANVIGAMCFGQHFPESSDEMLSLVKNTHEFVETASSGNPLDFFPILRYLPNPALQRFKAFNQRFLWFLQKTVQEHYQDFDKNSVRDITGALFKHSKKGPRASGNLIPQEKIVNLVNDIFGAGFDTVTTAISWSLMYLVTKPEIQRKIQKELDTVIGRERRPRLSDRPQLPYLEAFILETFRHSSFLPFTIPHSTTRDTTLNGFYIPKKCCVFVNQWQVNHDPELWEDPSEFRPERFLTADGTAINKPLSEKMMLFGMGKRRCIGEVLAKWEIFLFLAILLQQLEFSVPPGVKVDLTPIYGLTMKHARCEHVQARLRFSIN

With `CC(=O)OCC1=C(C(=O)O)N2C(=O)[C@@H](NC(=O)Cc3cccs3)[C@@H]2SC1`, the activity change, negative = inhibition in assay [1] (at 17.2 µM (top of the series)) was 7.41% (inactive); in assay [1] (at 38 µM (top of the series)) it was -2.48% (inactive); in assay [3] (at 17.2 µM (top of the series)), -11.2% (inactive); in [3] (at 38 µM (top of the series)), 3.89% (inactive); in [13] it was -1.63% (inactive). Moreover, the Potency entry in [2], in assay [7], in [8] and in assay [9] was “inactive” throughout. Also, the activity, negative = inhibition was -1.09% (inactive) in assay [4] (at 17.2 µM (top of the series)) and -3.08% (inactive) in assay [4] (at 38 µM (top of the series)). Besides, the Potency in assay [5] is > 46 µM (inactive) and > 20.6 µM (inactive); in [6], > 46 µM (inactive) and > 20.6 µM (inactive). In addition, the outcome in assay [10], in assay [11] and in [12] was inactive. Further, the max response in assay [13] (setting [15]) was -17.3%; in assay [13] (setting [16]) it was -18.6%.
As to `N[C@H](C(=O)N[C@@H]1C(=O)N2C(C(=O)O)=C(Cl)CS[C@@H]12)c1ccccc1`, the activity change, negative = inhibition in assay [1] (at 17.2 µM (top of the series)) was 6.26% (inactive) and -9.38% (inactive); in assay [1] (at 38 µM (top of the series)), -4.53% (inactive); in assay [3] (at 17.2 µM (top of the series)), -10.5% (inactive) and 0.734% (inactive); in assay [3] (at 38 µM (top of the series)), 5.52% (inactive); in [13], -0.721% (inactive) and -1.78% (inactive). For the same molecule, the Potency result in assay [2], in [7], in assay [8], in assay [9] and in assay [14] was “inactive” in each case. For the same molecule, the activity, negative = inhibition in [4] (at 17.2 µM (top of the series)) is -10.4% (inactive) and 2.37% (inactive); in assay [4] (at 38 µM (top of the series)), 22.7% (inactive). In addition, the Potency in assay [5] was > 46 µM (inactive) and > 20.6 µM (inactive); in [6], > 46 µM (inactive) and > 20.6 µM (inactive). Moreover, the molecule was called inactive in assay [10], in [11] and in assay [12]. In addition, the max response in [13] (setting [15]) was -2.76% and 11.1%; in [13] (setting [16]), -3.03% and 9.1%.
In the case of `c1ccc([C@@H]2CN3CCSC3=N2)cc1`, the activity change, negative = inhibition in [1] (at 17.2 µM (top of the series)) is 0.374% (inactive); in assay [1] (at 38 µM (top of the series)), 8.49% (inactive) and 7.24% (inactive); in [3] (at 17.2 µM (top of the series)) it was -19.6% (inactive); in assay [3] (at 38 µM (top of the series)), -1.25% (inactive) and -14% (inactive); in assay [13] it was -1.37% (inactive). Also, the Potency in [2] was 31.6 µM (active) and inactive and 10 µM (active); in [5], > 46 µM (inactive) and > 20.6 µM (inactive); in assay [6] it was > 46 µM (inactive) and > 20.6 µM (inactive). Besides, the activity, negative = inhibition is -3.45% (inactive) in assay [4] (at 17.2 µM (top of the series)) and 11.8% (inactive) in [4] (at 38 µM (top of the series)). Further, the Potency entry in assay [7], in assay [8], in [9] and in assay [14] was “inactive” throughout. For the same molecule, the result in assay [10], in assay [11] and in assay [12] was inactive. The max response in assay [13] (setting [15]) is 3.69%; in assay [13] (setting [16]) it was -1.44%.
As to `CN1Cc2c(N)cccc2[C@H](c2ccccc2)C1`, the activity change, negative = inhibition in assay [1] (at 17.2 µM (top of the series)) was -6.53% (inactive); in [1] (at 38 µM (top of the series)) it was -7.55% (inactive); in assay [3] (at 17.2 µM (top of the series)), -6.69% (inactive); in assay [3] (at 38 µM (top of the series)), -5.66% (inactive); in assay [13], 1.09% (inactive). Besides, the Potency in assay [2] was 31.6 µM (active) and 6.31 µM (active); in assay [5] it was > 46 µM (inactive) and > 20.6 µM (inactive); in assay [6], > 46 µM (inactive) and > 20.6 µM (inactive). Besides, the Potency result in assay [7], in assay [8] and in [14] was “inactive” each time. Besides, the molecule was classed as inactive in assay [10], in [11] and in assay [12]. Also, the figures for the max response in [13] (setting [15]) and in assay [13] (setting [16]) were -0.662% and 0.613%, respectively.
